Results filed as inconclusive are left out. Where a call stands in place of a potency, no number is given. The source made the active and inactive calls. The call rests on the fitted dose curve; in most records, active means well fitted inhibition curve with a large enough effect in the repeat runs; inconclusive means weak or mixed curves; inactive means no such curve, though single readings can be large or run the other way.
Each molecule was assayed against Cytochrome P450 2C9 (Homo sapiens) (UniProt P11712) (assay: Cytochrome P450 Family 2 Subfamily C Member 9 (CYP2C9) small molecule antagonists: luciferase reporter qHTS assay (AID 1671198; further: nearly all actives have a fitted effect of over 50% in size)). Details: P450-Glo CYP2C9 enzyme assay, luciferin luminescence; series mostly up to 53 µM.
Excerpt: U.S. Tox21 Program National Center for Advancing Translational Sciences [NCATS] U.S. Environmental Protection Agency [EPA] National Institutes of Environmental Health Sciences [NIEHS] National Toxicology Program [NTP] U.S. Food and Drug Administration [FDA] Tox21 Assay Overview: Cytochrome P450 (CYP) enzymes are membrane-bound hemeproteins that play a key role in metabolism of drugs and xenobiotics. Evaluation of the effect of chemicals on CYP isozymes is useful to minimize the adverse drug reactions and toxicities in drug development process. Tox21 chemicals were tested for their effect on CYP enzyme activities by using P450-Glo (TM) screening systems (Promega Corporation, Madison, WI). These systems provide a luminescent method containing proluciferin substrates and are converted to luciferin products by CYP isozymes. The luciferin products formed are detected with a luciferin detection reagent, and the amount of light produced is proportional to CYP activity. P450-Glo (TM) CYP2C9 screening system (Catalog. No. V9790) was used to detect the compounds that interfere in CYP2C9 activity.
Tox21 Assay Protocol Summary: Two ul of enzyme-substrate mix was dispensed into medium binding white/solid 1536-well plates (Greiner Bio-One North America Inc., Monroe, NC) using a BioRaptr Flying Reagent Dispenser (FRD, Beckman Coulter, Brea, CA). […] The assay plates were incubated at room temperature for 10 min. Then 2 ul of NADPH regeneration solution was added to each well of the assay plates using an FRD and incubated at 37C for 1 h. The reaction was stopped by adding 4 ul of detection reagent using an FRD and after 20 min incubation at room temperature the luminescence signal was measured using a ViewLux plate reader (Perkin Elmer, Shelton, CT). Data were expressed as relative luminescence units.
Potency means the concentration at half of the fitted maximal effect.

Chain of Cytochrome P450 2C9 (Homo sapiens) (P11712 whole entry, looked up): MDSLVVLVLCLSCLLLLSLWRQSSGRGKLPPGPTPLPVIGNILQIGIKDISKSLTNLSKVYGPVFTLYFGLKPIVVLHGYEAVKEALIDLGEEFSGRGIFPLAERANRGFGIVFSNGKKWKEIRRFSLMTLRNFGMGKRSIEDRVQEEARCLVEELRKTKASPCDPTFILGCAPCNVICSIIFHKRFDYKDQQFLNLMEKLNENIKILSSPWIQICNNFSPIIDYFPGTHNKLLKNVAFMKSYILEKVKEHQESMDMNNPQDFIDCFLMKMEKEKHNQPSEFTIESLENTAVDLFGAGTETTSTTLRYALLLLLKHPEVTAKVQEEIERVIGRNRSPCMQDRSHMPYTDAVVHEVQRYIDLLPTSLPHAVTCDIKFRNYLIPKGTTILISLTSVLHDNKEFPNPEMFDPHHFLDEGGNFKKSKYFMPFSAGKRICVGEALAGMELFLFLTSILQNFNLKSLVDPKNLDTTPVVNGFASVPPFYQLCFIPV

Row | Structure (SMILES) | Potency
1 | CCOC(=O)c1cc(=O)c2c(OCC(COc3cccc4oc(C(=O)OCC)cc(=O)c34)OC(=O)[C@@H](N)CCCCN)cccc2o1 | 15.5 µM (active)
2 | CCCCCCOc1ccc(N)cc1 | 22.4 µM (active)
3 | O=C(O)c1cccc(Cl)c1Cl | inactive
4 | Oc1ccccc1C=NCc1ccccc1 | inactive
5 | CCC/C=C/CO | inactive
6 | CCCCCCCCCC/C=C/C#N | inactive
7 | CN1CCN(C2=Nc3cc(F)ccc3Cc3ccccc32)CC1 | inactive
8 | COc1cc(C)ccc1C(C)C | inactive
9 | O=C(O)[C@@H]1CSCN1 | inactive
10 | Cc1ccc(C=O)s1 | inactive
11 | CNCCC(Oc1ccccc1OC)c1ccccc1 (stereo not given) | inactive
12 | CCN[C@H]1CN(CCCOC)S(=O)(=O)c2sc(S(N)(=O)=O)cc21 | inactive
13 | COc1ccc2nc(NC(=O)Nc3ccccc3)sc2c1 | 15.5 µM (active)
14 | CCCN(CCC)C(=O)C(CCC(=O)O)NC(=O)c1ccccc1 (stereo not given) | inactive
15 | O=c1[nH]c(=O)n([C@H]2C[C@H](O)[C@@H](CO)O2)cc1C(F)(F)F | inactive
16 | COc1ccc(S(=O)(=O)Nc2nnc(CC(C)C)s2)cc1 | 9.77 µM (active)
17 | CC(C)c1ccccc1 | inactive
18 | CN(C)CCOc1ccccc1Cc1ccccc1 | inactive
19 | C[C@@H](N)C(=O)O | inactive
20 | Cc1cc2c(s1)Nc1ccccc1N=C2N1CCN(C)CC1 | inactive

Row | Structure (SMILES) | Potency
21 | O=C(O)c1ccccc1Nc1cc(Cl)ccc1C(=O)O | inactive
22 | COC(=O)/C=C(/C)N | inactive
23 | CC(=O)Oc1cc(C(C)C)c(OCCN(C)C)cc1C | inactive
24 | CC1=C2[C@H](/C=C(\C)C(=O)O)CC[C@@H](C)[C@H]2CC1 | 65.6 µM (active)
25 | Cc1nc(N)nc(N)c1-c1ccc(Cl)c(Cl)c1 | inactive
26 | CC1(C)S[C@@H]2[C@H](NC(=O)C(C(=O)O)c3ccccc3)C(=O)N2[C@H]1C(=O)O (stereo not given in full) | inactive
27 | CC(C)(C)C1CCCCC1=O (stereo not given) | inactive
28 | CCCCN1C[C@H](O)[C@@H](O)[C@H](O)[C@H]1CO | inactive
29 | CCN(CC)CCNC(=O)COc1ccc(Cl)cc1 | inactive
30 | FC(F)(F)C(F)(F)C(F)(F)C(F)(F)C(F)(F)C(F)(F)C(F)(F)C(F)(F)Br | inactive
31 | CCc1cc2cc(OC)c(OC)cc2c(Cc2ccccc2)n1 | 15.5 µM (active)
32 | CCCCc1ccc2nc(NC(=O)OC)[nH]c2c1 | inactive
33 | CCCCCCCOC(=O)CCC | inactive
34 | CCCOc1ccc2c(c1)CC[C@@H]1[C@@H]2CC[C@]2(C)C(OC)CC[C@@H]12 (stereo not given in full) | 34.7 µM (active)
35 | CCCCCCn1c(=O)c2c(ncn2C)n(C)c1=O | inactive
36 | N#CSCC(=O)O | inactive
37 | COc1ccc(Nc2ccc(OC)cc2)cc1 | 16.2 µM (active)
38 | C[C@]12C(=O)OC(=O)[C@H]1[C@H]1C=C[C@@H]2C1 | inactive
39 | CCCCNC(=S)NCCCC | 71 µM (active)
40 | CCCCNCCCC | inactive
